Reference: PubChem BioAssay AID1159580 (chemical genetic matrix, 2015)
“And” between values parts separate entries of the source, which are not always exact repeats. Identical values can stand only once. The whole screen tested about 5,500 compounds, of which about 2,000 (36%) were called active. Another 18% or so got no clear call; they are omitted. Cut-off read from the data, not from the text of the source: active = normalized growth mostly below about 0.91 (no sharp cut-off); inconclusive = no clear call, values can overlap the other calls; inactive = mostly above about 0.92. This is one part of the list.

Assay: chemical genetic growth profiling, strain panel (AID 1159580);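 note: tested at 20 µM; growth read once vehicle control cultures reached saturation at 30 °C; 1 = growth at the plate median or of vehicle wells; lower values mean less growth of the strain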
Details: S. cerevisiae deletion strains, growth OD

Measured: normalized growth

C[C@]12C=CC(=O)C=C1CCC1C2CC[C@]2(C)C(=O)CCC12 (stereo partly drawn)
inactive: locus YAL021C, strain ccr4, hits give low values 0.97 | locus YAL026C, strain drs2, hits give low values 0.983 | locus YAL030W, strain snc1, hits give low values 0.976 | locus YBL061C, strain skt5, hits give low values 0.971 | locus YBR009C, strain hhf1, hits give low values 0.966 | locus YBR021W, strain FUR4, hits give low values 0.986 | locus YBR023C, strain chs3, hits give low values 0.979 | locus YBR171W, strain sec66, hits give low values 0.987 | locus YBR229C, strain ROT2, hits give low values 0.992 | locus YBR231C, strain swc5, hits give low values 0.982 | locus YBR279W, strain paf1, hits give low values 0.982 | locus YCL011C, strain gbp2, hits give low values 0.988 | locus YCL016C, strain dcc1, hits give low values 0.976 | locus YCL029C, strain bik1, hits give low values 0.992 | locus YCL061C, strain MRC1, hits give low values 0.972 | locus YCL069W, strain vba3, hits give low values 0.981 | locus YCR088W, strain abp1, hits give low values 0.98 | locus YDL005C, strain med2, hits give low values 0.977 | locus YDL035C, strain GPR1, hits give low values 1.03 | locus YDL040C, strain nat1, hits give low values 0.985 | locus YDL074C, strain BRE1, hits give low values 1.01 | locus YDL101C, strain DUN1, hits give low values 1.01 | locus YDL134C, strain PPH21, hits give low values 1.01 | locus YDL185W, strain tfp1, hits give low values 1 | locus YDL192W, strain arf1, hits give low values 0.981 | locus YDR001C, strain nth1, hits give low values 0.984 | locus YDR069C, strain doa4, hits give low values 0.978 | locus YDR101C, strain arx1, hits give low values 0.981 | locus YDR137W, strain rgp1, hits give low values 1.04 | locus YDR150W, strain NUM1, hits give low values 1.01 | locus YDR159W, strain sac3, hits give low values 0.928 | locus YDR162C, strain NBP2, hits give low values 1.03 | locus YDR195W, strain ref2 0.935 | locus YDR297W, strain sur2, hits give low values 0.972 | locus YDR318W, strain mcm21, hits give low values 0.992 | locus YDR334W, strain swr1, hits give low values 0.976 | locus YDR335W, strain msn5, hits give low values 0.988 | locus YDR388W, hits give low values 0.981 | locus YDR392W, strain spt3, hits give low values 0.877 | locus YDR502C, strain sam2, hits give low values 0.976 | locus YEL003W, strain gim4, hits give low values 0.988 | locus YEL037C, strain rad23, hits give low values 0.989 | locus YEL061C, strain CIN8 (second series), hits give low values 0.988 | locus YEL061C, strain CIN8, hits give low values 0.995 | locus YER015W, strain faa2, hits give low values 0.981 | locus YER016W, strain bim1, hits give low values 0.981 | locus YER110C, hits give low values 0.984 | locus YER111C, strain swi4, hits give low values 0.986 | locus YER155C, strain BEM2 (second series), hits give low values 0.949 | locus YER155C, strain BEM2, hits give low values 0.979 | locus YER167W, strain BCK2, hits give low values 0.986 | locus YFR010W, strain ubp6, hits give low values 0.988 | locus YGL078C, strain dbp3, hits give low values 0.986 | locus YGL086W, strain mad1, hits give low values 0.983 | locus YGL167C, strain pmr1, hits give low values 0.976 | locus YGL173C, strain kem1, hits give low values 0.98 | locus YGL227W, strain vid30, hits give low values 0.984 | locus YGL240W, strain doc1, hits give low values 0.926 | locus YGL248W, strain PDE1, hits give low values 0.995 | locus YGL253W, strain hxk2, hits give low values 0.987 | locus YGR078C, strain PAC10, hits give low values 1.02 | locus YGR135W, strain pre9, hits give low values 0.996 | locus YGR229C, strain SMI1, hits give low values 1.07 | locus YGR252W, strain gcn5, hits give low values 0.988 | locus YHR013C, strain ard1, hits give low values 0.951 | locus YHR027C, strain rpn1, hits give low values 0.99 | locus YHR030C, strain SLT2, hits give low values 1.01 and 0.976 | locus YHR079C, strain IRE1 (second series), hits give low values 0.987 | locus YHR079C, strain IRE1, hits give low values 0.978 | locus YHR094C, strain hxt1, hits give low values 0.981 | locus YHR129C, strain ARP1, hits give low values 1 | locus YHR142W, strain chs7, hits give low values 0.995 | locus YHR200W, strain rpn10, hits give low values 0.976 | locus YIL066C, strain RNR3, hits give low values 1.01 | locus YIL073C, strain SPO22, hits give low values 1.04 | locus YIL125W, strain kgd1, hits give low values 0.975 | locus YIR030C, strain dcg1, hits give low values 0.992 | locus YJL092W, strain hpr5, hits give low values 0.985 | locus YJL095W, strain BCK1 (second series), hits give low values 0.98 | locus YJL095W, strain BCK1, hits give low values 1 and 0.98 | locus YJL115W, strain asf1, hits give low values 0.977 | locus YJL129C, strain trk1, hits give low values 0.985 | locus YJL134W, strain LCB3, hits give low values 1.01 | locus YJL154C, strain vps35, hits give low values 0.998 | locus YJL164C, strain tpk1, hits give low values 0.976 | locus YJL166W, strain qcr8, hits give low values 0.957 | locus YJL168C, strain set2, hits give low values 0.978 | locus YJL187C, strain SWE1 (second series), hits give low values 1.02 | locus YJL187C, strain SWE1, hits give low values 0.979 | locus YJR043C, strain POL32, hits give low values 1.03 | locus YJR066W, strain TOR1, hits give low values 0.937 | locus YKL009W, strain mrt4, hits give low values 1 | locus YKL068W, hits give low values 1 | locus YKL085W, strain MDH1 (second series), hits give low values 0.993 | locus YKL085W, strain MDH1, hits give low values 0.993 | locus YKL160W, strain elf1, hits give low values 0.985 | locus YKR001C, strain vps1, hits give low values 0.986 | locus YKR026C, strain gcn3, hits give low values 0.962 | locus YKR091W, strain srl3, hits give low values 0.976 | locus YLL001W, strain dnm1, hits give low values 0.969 | locus YLL026W, hits give low values 0.981 | locus YLL041C, strain sdh2, hits give low values 0.981 | locus YLR027C, strain aat2, hits give low values 0.984 | locus YLR039C, strain RIC1, hits give low values 1.27 | locus YLR058C, strain SHM2, hits give low values 0.993 | locus YLR102C, strain apc9, hits give low values 0.997 | locus YLR113W, strain HOG1, hits give low values 0.966 | locus YLR221C, strain rsa3, hits give low values 0.977 | locus YLR258W, strain gsy2, hits give low values 0.973 | locus YLR262C, strain YPT6 (second series), hits give low values 1.05 | locus YLR262C, strain YPT6, hits give low values 1.23 | locus YLR268W, strain sec22, hits give low values 0.997 | locus YLR320W, strain mms22, hits give low values 0.946 | locus YLR330W, strain CHS5, hits give low values 1 | locus YLR342W, strain FKS1 (second series), hits give low values 0.958 | locus YLR342W, strain FKS1, hits give low values 0.976 | locus YLR357W, strain rsc2, hits give low values 1.01 | locus YLR370C, strain arc18, hits give low values 0.977 | locus YLR371W, strain rom2, hits give low values 0.993 | locus YLR384C, strain iki3, hits give low values 0.983 | locus YLR418C, strain cdc73, hits give low values 0.968 | locus YML016C, strain PPZ1, hits give low values 0.994 | locus YML032C, strain rad52, hits give low values 0.996 | locus YML120C, strain ndi1, hits give low values 0.983 | locus YML124C, strain tub3, hits give low values 0.982 | locus YMR058W, strain fet3, hits give low values 0.979 | locus YMR078C, strain ctf18, hits give low values 0.974 | locus YMR125W, strain sto1, hits give low values 0.997 | locus YMR129W, hits give low values 0.991 | locus YMR205C, strain PFK2, hits give low values 0.963 | locus YMR223W, strain ubp8, hits give low values 0.98 | locus YMR231W, strain pep5, hits give low values 0.986 | locus YMR263W, strain SAP30, hits give low values 0.99 | locus YMR307W, strain GAS1, hits give low values 1.16 | locus YNL067W, strain RPL9B, hits give low values 1.02 | locus YNL071W, strain lat1, hits give low values 0.977 | locus YNL128W, strain TEP1, hits give low values 1.02 | locus YNL153C, strain GIM3, hits give low values 1.01 | locus YNL183C, strain NPR1, hits give low values 0.897 | locus YNL209W, strain ssb2, hits give low values 0.985 | locus YNL233W, strain BNI4, hits give low values 0.994 | locus YNL248C, strain rpa49, hits give low values 0.991 | locus YNL250W, strain rad50, hits give low values 0.99 | locus YNL271C, strain bni1, hits give low values 0.989 | locus YNL298W, strain CLA4, hits give low values 0.981 | locus YNL307C, strain MCK1, hits give low values 0.982 | locus YNL322C, strain KRE1 (second series), hits give low values 0.978 | locus YNR049C, strain mso1, hits give low values 0.983 | locus YNR052C, strain pop2, hits give low values 0.989 | locus YOL006C, strain TOP1, hits give low values 0.98 | locus YOL012C, strain htz1 1.46 | locus YOL147C, strain pex11, hits give low values 0.997 | locus YOR001W, strain rrp6, hits give low values 0.98 | locus YOR061W, strain CKA2, hits give low values 0.996 | locus YOR069W, strain VPS5, hits give low values 0.998 | locus YOR070C, strain gyp1, hits give low values 0.989 | locus YOR080W, strain dia2, hits give low values 0.972 | locus YOR083W, strain WHI5, hits give low values 0.983 | locus YOR106W, strain vam3, hits give low values 0.982 | locus YOR136W, strain idh2, hits give low values 0.987 | locus YOR144C, strain elg1, hits give low values 0.977 | locus YOR184W, strain ser1, hits give low values 0.985 | locus YOR231W, strain MKK1, hits give low values 0.98 | locus YOR265W, strain rbl2, hits give low values 0.983 | locus YOR270C, strain vph1, hits give low values 0.941 | locus YOR290C, strain snf2, hits give low values 0.943 | locus YOR316C, strain cot1, hits give low values 0.984 | locus YPL051W, strain arl3, hits give low values 0.998 | locus YPL055C, strain LGE1, hits give low values 1.02 | locus YPL078C, strain atp4, hits give low values 0.989 | locus YPL106C, strain sse1, hits give low values 0.958 | locus YPL240C, strain hsp82, hits give low values 0.965 | locus YPL256C, strain CLN2, hits give low values 0.98 | locus YPR119W, strain clb2, hits give low values 0.975 | locus YPR141C, strain kar3, hits give low values 0.982 | locus YPR163C, strain tif3, hits give low values 0.992 | locus YPR167C, strain met16, hits give low values 0.981 | strain wtn01, hits give low values 0.99
